Screening data as filed in PubChem BioAssay.
Sampled rows, rich in hits. Any-hit rate of the full collection: about 4.1%.
FBA Mtb inh: Mtb FBA enzyme inhibitors, primary screen, biochemical, fluorescence, strain H37Rv. 360,000 compounds, 2.3% hits. inhibition, % at 1 µM. purified M. tuberculosis FBA, fluorescence read-out. Fructose-bisphosphate aldolase (Mycobacterium tuberculosis (strain ATCC 25618 / H37Rv)), …;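 further: 0% = vehicle and 100% = reference inhibitor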
UGM FP inh: M. tuberculosis UGM enzyme inhibitors, primary screen, biochemical, fluorescence polarization, single point; inhibition, % at 10 µM; 320,000 compounds, 0.06% hits; UDP-galactopyranose mutase (Mycobacterium tuberculosis (strain ATCC 25618 / H37Rv)), …; purified UGM, fluorescence polarization probe displacement; in the data active means inhibition above about 10%, passing the limit was not always enough
GDH-TPI counter-1: GDH-TPI coupling enzyme inhibitors, primary screen, artefact control for M. tuberculosis FBA inhibitor project, biochemical, absorbance, full deck | GDH-TPI coupled enzyme counterscreen, NADH absorbance | inhibition, % at 4.8 µM | 360,000 compounds, 1.2% hits | AID 588335, 2011; in the data active means inhibition above about 30%;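 further: 0% = DMSO wells and 100% = wells lacking the enzyme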
RecA splice inh: Mtb RecA intein splicing inhibitors, primary screen, biochemical, fluorescence, HTS | Protein RecA (Mycobacterium tuberculosis (strain ATCC 25618 / H37Rv)), P9WHJ3 | cell-free RecA intein splicing | inhibition, % (no concentration beside the values) | 290,000 compounds, 0.75% hits; in the data active means inhibition above about 30%;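 further: 0% = vehicle wells and 100% = reference inhibitor control wells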
BH1578 lux ind: inducers of Vibrio cholerae quorum light production without autoinducers, primary screen, BH1578 luxS cqsA deficient, single point; V. cholerae BH1578 lux reporter, luminescence, 6 h; activation, % at 18.7 µM; 350,000 compounds, 0.16% hits; in the data active means activation mostly above about 9.7%, no sharp cut-off
Rv3671c protease: Rv3671c serine protease inhibitors, primary screen, biochemical, fluorescence polarization, M. tuberculosis H37Rv | P9WHR9 | inhibition, % at 5.96 µM | 320,000 compounds, 0.048% hits; in the data active means inhibition above about 38%;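 further: extracellular domain of Rv3671c used as enzyme; 0% = enzyme with DMSO and 100% = no enzyme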
Target sequence (P9WHR9 whole entry, looked up, the tested form may be a part): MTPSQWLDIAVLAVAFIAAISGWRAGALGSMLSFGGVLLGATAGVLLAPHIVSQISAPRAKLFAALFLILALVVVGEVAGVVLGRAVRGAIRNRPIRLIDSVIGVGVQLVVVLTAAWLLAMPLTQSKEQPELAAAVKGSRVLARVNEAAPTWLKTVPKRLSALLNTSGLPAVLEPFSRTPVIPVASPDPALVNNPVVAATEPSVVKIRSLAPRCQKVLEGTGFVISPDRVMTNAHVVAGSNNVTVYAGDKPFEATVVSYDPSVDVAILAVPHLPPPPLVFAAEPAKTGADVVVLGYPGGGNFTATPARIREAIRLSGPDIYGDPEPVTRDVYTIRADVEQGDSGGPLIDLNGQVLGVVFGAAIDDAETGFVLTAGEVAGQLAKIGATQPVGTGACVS
Mtb FBA inh conf: M. tuberculosis aldolase blockers, biochemical, fluorescence, strain H37Rv, confirmation; shares compounds with FBA Mtb inh; purified M. tuberculosis FBA, fluorescence read-out; inhibition, % at 1 µM; 5,600 compounds, 78% hits;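 further: 0% = vehicle wells and 100% = reference inhibitor wells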
GDH-TPI counter-2: GDH-TPI coupling enzyme inhibitors, artefact control for M. tuberculosis FBA inhibitor project, biochemical, fluorescence, high throughput | 5,600 compounds, 81% hits | shares compounds with FBA Mtb inh | AID 652141, 2013 | inhibition, % at 1 µM | GDH-TPI coupled enzyme counterscreen; in the data active means inhibition above about 10%
An asterisk follows results filed as active; i = inactive; nt = no result given; + = active, no number. Unless noted, no stated cut-off is given here; in the data, active means inhibition above about 27%; inactive means the rest.

SMILES | FBA Mtb inh | UGM FP inh | GDH-TPI counter-1 | RecA splice inh | BH1578 lux ind | Rv3671c protease | Mtb FBA inh conf | GDH-TPI counter-2
COC(=O)c1c(C(=O)OC)n(CCCN)c2ccc(C)cc12 | 98* | -1 | 1 | 9 | i | -2 | 100* | 63*
COc1ccc(NC(=O)COC(=O)CCc2ccc(S(=O)(=O)N3CCOCC3)cc2)cc1Cl | 0 | 3 | 9 | nt | i | -6 | nt | nt
CCOC(=O)C1=C(Nc2ccccc2)CSC1 | -2 | nt | 13 | nt | -6 | nt | nt | nt
O=C(NCCCN1CCCC1)c1ccc(CS(=O)(=O)c2c(Cl)cccc2Cl)o1 | -4 | 0 | 1 | 0 | -1 | 0 | nt | nt
COc1ccc(-c2cnc3cccnn23)cn1 | 29* | nt | -4 | nt | i | nt | -8 | -7
CCOC(=O)N1CCN(C(=O)Nc2ccc3nc(C)c(C)nc3c2)CC1 | 43* | -1 | 14 | -1 | nt | 1 | + | +
CCC(C)NCCOc1ccc(Br)cc1 (stereo unspecified) | -12 | 1 | -3 | 9 | 2 | 3 | nt | nt
Cc1[nH]n(-c2ccccc2)c(=O)c1/C=N/NC(=O)COc1ccccc1[N+](=O)[O-] | -1 | 2 | 16 | 8 | 0 | 0 | nt | nt
Cc1ccc2nc(-c3ccc(NC(=O)COC(=O)c4ccco4)cc3)sc2c1 | 10 | 2 | 21 | 0 | 0 | -15 | nt | nt
Cc1ccc(S(=O)(=O)N2CCN(C(=O)c3ccco3)CC2)c(C)c1 | -2 | -2 | -3 | -1 | i | -68 | nt | nt
CCC(C)NC(=O)c1c(N)n(CCCOC)c2nc3ccccc3nc12 (stereo unspecified) | 94* | -2 | 4 | i | i | -32 | + | +
Nc1cccc2[nH]c(=O)c3ccccc3c12 | 61* | nt | 18 | nt | i | nt | 199* | 158*
O=C(N/N=C/c1ccc2cccc(OCc3ccccc3)c2n1)c1ccc(Cl)cc1 | 25 | -2 | 10 | 6 | 0 | -9 | nt | nt
COc1cc2cc(C(=O)O)[nH]c2c(OC)c1OC | 35* | 0 | -12 | 1 | i | -3 | 112* | 74*
CNc1cncc(-c2ccc(OC)c(OC)c2)n1 | 58* | nt | 20 | nt | i | nt | 78* | 63*
Cc1ccc2ccc(C#N)cc2c1O | 36* | nt | 18 | nt | -5 | nt | + | +
Nc1nc2c(ncn2[C@@H]2O[C@H](CNC(=O)[C@H](N)C3CCCCC3)[C@@H](O)[C@H]2O)c(=O)[nH]1 | 0 | nt | nt | nt | nt | nt | nt | nt
COc1ccc(-c2cc(C(F)F)n3ncc(C(=O)N4CCN(C)CC4)c3n2)cc1 | 30* | 0 | 17 | -23 | 0 | 6 | 39* | 34*
COc1ccc2c(CN3CCCCCCC3)cc(=O)oc2c1 | 82* | nt | nt | nt | nt | nt | 1 | 0
Fc1ccc(C2=NN(c3ccccc3)C(c3ccco3)C2)cc1 (stereo unspecified) | 48* | -4 | 2 | -2 | i | 12 | 60* | 48*
COc1ccc(-c2ccc(CN3C(C(C)C)C(=O)N(Cc4cn(CC5CCCCC5)nn4)CCS3(=O)=O)cc2)cc1 (stereo unspecified) | 2 | nt | -2 | nt | 0 | nt | nt | nt
O=C(Nc1nnc(Cc2ccccc2)s1)Nc1ccccc1F | 1 | -1 | -7 | 2 | 0 | 1 | nt | nt
COc1nc(NCCc2ccc(OC)c(OC)c2)nc(Nc2ccccc2)n1 | 1 | 0 | 6 | 0 | 0 | -11 | nt | nt
CC(=O)OC(C(=O)NCc1ccc2c(c1)OCO2)c1ccccc1Cl (stereo unspecified) | 105* | -2 | 4 | 0 | i | -7 | 120* | 92*
